SW480 rereplic: A quantitative high throughput screen for small molecules that induce DNA re-replication in SW480 colon adenocarcinoma cells. SW480 DNA re-replication, Hoechst DNA content imaging, 48 h. Potency, µM (top dose mostly 46.1 µM), most hits filed as activators. 340,000 compounds, 1.8% hits; note: nearly all actives have a fitted effect of over 55% in size
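Compounds, transferred as 23 nL by pin tool, were incubated with cells for 48 hr; DNA content per nucleus was then quantified by Hoechst staining and fluorescence plate imaging.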
ELG1 DNA repair: qHTS screen for small molecules that inhibit ELG1-dependent DNA repair in human embryonic kidney (HEK293T) cells expressing luciferase-tagged ELG1 | HEK293T ELG1-luciferase reporter, luminescence, 16 h; DNA damage induced by 5-fluorouridine | Potency, µM (series often up to 46.1 µM), hits mostly inhibitors | 330,000 compounds, 2.3% hits | AID 504467, 2011; note: nearly all actives have a fitted effect of over 55% in size
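HEK293T cells expressing luciferase-tagged ELG1 (2,000/well) received 5-Fluorouridine plus compound or DMSO for 16 hr at 37 °C. Luciferase was read by ONE-Glo luminescence after 30 min at room temperature.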
MCF10A rereplic: A quantitative high throughput screen for small molecules that induce DNA re-replication in MCF 10a normal breast cells; Potency, µM (doses to about 46.1 µM), hits mostly activators; MCF 10A DNA re-replication, Hoechst nuclear intensity, 48 h; 350,000 compounds, 2.9% hits; note: nearly all actives have a fitted effect of over 50% in size
KB-3-1 tox: qHTS assay for MDR1-selective chemotherapeutics: Primary screen using the parental adenocarcinoma cell KB-3-1; 400,000 compounds, 1.4% hits; AID 1347075, 2019; Potency, µM (series often up to 46.1 µM), most hits filed as cytotoxic; KB-3-1 viability, CellTiter-Glo ATP luminescence, 72 h; note: nearly all actives have a fitted effect of over 60% in size
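Here the drug-naive KB-3-1 line serves as comparator for MDR sub-line selectivity; cells received compound titrations, 72 h at 37 °C, then CellTiter-Glo readout.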
KB-V1 MDR tox: qHTS assay for MDR1-selective chemotherapeutics: Primary screen using the drug-selected MDR subline cells KB-V1. Potency, µM (doses to about 46.1 µM), hits mostly cytotoxic. 400,000 compounds, 3.4% hits. KB-V1 MDR cells viability, CellTiter-Glo, 72 h; note: nearly all actives have a fitted effect of over 60% in size
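Potencies derive from concentration-effect curves fitted to normalized luminescence (CellTiter-Glo) of KB-V1 cells treated for 72 h at 37 degrees C in phenol-red-free DMEM containing 10% FBS.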
Large screens that a line does not name were inactive. Sampled rows, rich in hits. Any-hit rate of the full collection: about 8.1%. Calls come from the whole dose curve; as a rule, active = well fitted curve in the direction sought with a large enough effect; inconclusive = small, poorly fitted or top-dose-only effect, or another doubt; inactive = no such curve, though single readings can be large; an effect the other way counts as inactive or inconclusive.

C(=Nc1cccnc1)c1ccc2ccccc2n1	none (no result: SW480 rereplic, ELG1 DNA repair, MCF10A rereplic)
CCN(Cc1ccccc1)c1ccc(/C=C/c2ccnc3ccccc23)cc1	none (no result: SW480 rereplic, ELG1 DNA repair, MCF10A rereplic)
Cc1c(C=C(C#N)c2ccc([N+](=O)[O-])cc2)c(=O)n(-c2ccccc2)n1C	none (no result: ELG1 DNA repair)
Cc1ccc2c(C(=O)CNC3=NCCS3)c(C)[nH]c2c1	KB-V1 MDR tox inconclusive (no result: SW480 rereplic, ELG1 DNA repair, MCF10A rereplic)
O=C(CCn1cnc(-c2ccccc2)c1-c1ccccc1)N/N=C/c1ccc(O)cc1	SW480 rereplic inconclusive, ELG1 DNA repair inconclusive, MCF10A rereplic inconclusive, KB-3-1 tox inconclusive
CCOC(=O)c1ccc(NCc2ccc(N(C)C)cc2)cc1	none
CCOC(=O)c1c(-c2ccc(-c3ccccc3)cc2)csc1NC(=O)CCN1CCOCC1	ELG1 DNA repair inconclusive, MCF10A rereplic 8.2µM, KB-3-1 tox inconclusive
Cc1ccsc1/C=C(\C(=O)c1ccc(OC(C)C)cc1)c1nc2ccccc2o1	SW480 rereplic 8.2µM, ELG1 DNA repair inconclusive, KB-V1 MDR tox inconclusive
CC1CC(C)(C)N(C(=O)CSc2ccc(-c3ccc(F)cc3)nn2)c2ccccc21 (stereo not given)	SW480 rereplic inconclusive, ELG1 DNA repair inconclusive, KB-V1 MDR tox 20.6µM
CCC(CC)c1nnc(NC(=O)c2ccc([N+](=O)[O-])cc2)s1	KB-V1 MDR tox 21µM
COc1ccc(CCNC(=O)CN(C2CCCCC2)S(C)(=O)=O)cc1OC	KB-V1 MDR tox inconclusive
Cc1cc(O)c(C(=O)/C=C/c2ccc(Cl)cc2)c(=O)o1	ELG1 DNA repair inconclusive, MCF10A rereplic inconclusive, KB-3-1 tox 16µM, KB-V1 MDR tox inconclusive
CCOC(=O)c1sc(Nc2nc3c(F)cccc3s2)cc1C	SW480 rereplic inconclusive, ELG1 DNA repair inconclusive, MCF10A rereplic 21µM
CNC(=S)N(Cc1cc2cc(C)ccc2n2nnnc12)CC(C)(C)CN(C)C	none
O=C(Nc1ccc(S(=O)(=O)N2CCCCC2)cc1)c1ccc(CN2CCOCC2)cc1	ELG1 DNA repair 7.3µM, MCF10A rereplic inconclusive, KB-3-1 tox 7.3µM, KB-V1 MDR tox 2.1µM
COc1ccc(C(=O)COC(=O)c2cccc(-n3cnnn3)c2)c(OC)c1	ELG1 DNA repair inconclusive, MCF10A rereplic inconclusive
O=C(NC1CCCCCCC1)C1CCN(c2nc3ccccc3o2)CC1	ELG1 DNA repair 16µM, KB-3-1 tox 18µM, KB-V1 MDR tox 2.3µM
COc1cc(CC(=O)Nc2cccc(S(=O)(=O)N(C)c3ccccc3)c2)cc(OC)c1OC	ELG1 DNA repair 9.2µM, KB-3-1 tox inconclusive
O=C(COC(=O)c1ccccc1SCC(=O)N1CCCC1)NCc1ccc(F)cc1	none (no result: SW480 rereplic, ELG1 DNA repair, MCF10A rereplic)
CN(C(=O)c1cccc(NC(=O)Cc2ccc([N+](=O)[O-])cc2)c1)C1CC1	ELG1 DNA repair inconclusive
O=C(N/N=C/c1ccc(N2CCOCC2)o1)c1cccc(C(F)(F)F)c1	SW480 rereplic inconclusive, MCF10A rereplic 21µM
O=C(c1cccs1)N1CCN(Cc2cn[nH]c2-c2ccc(F)cc2F)CC1	none
CCc1cccc2c(N=O)c(O)[nH]c12	KB-3-1 tox inconclusive, KB-V1 MDR tox 16.4µM
Nc1ncnc2c1ncn2C1OC(CO)C(O)C1N (stereo not given)	SW480 rereplic inconclusive, MCF10A rereplic inconclusive
CCOc1ccccc1CNC(=O)CC(C)n1ccc(C)n1 (stereo not given)	none (no result: SW480 rereplic, ELG1 DNA repair, MCF10A rereplic)
CC(C)OCCCNC(=O)COc1ccc2oc3c(c2c1)CCCC3	SW480 rereplic inconclusive
COC(=O)c1ccccc1NC(=S)N(Cc1ccc2c(c1)OCO2)Cc1cc2cccc(C)c2[nH]c1=O	SW480 rereplic inconclusive, ELG1 DNA repair 12µM
CC(C)CC(N)c1csc(NC(=O)C(c2ccccc2)c2ccccc2)n1 (stereo not given)	KB-3-1 tox inconclusive (no result: SW480 rereplic, ELG1 DNA repair, MCF10A rereplic)
CCCn1c(C2CCCN2c2nc(-c3ccc(C)cc3)cs2)nc2ccccc21 (stereo not given)	SW480 rereplic inconclusive, ELG1 DNA repair inconclusive, MCF10A rereplic inconclusive, KB-3-1 tox 18µM, KB-V1 MDR tox inconclusive
CC(=O)c1cccc(NC(=O)Cn2c(=O)c(CNc3ccc(C)cc3)cc3cc4c(cc32)OCCO4)c1	none (no result: SW480 rereplic, ELG1 DNA repair, MCF10A rereplic)
COc1cc(SC)ccc1C(=O)NCCOc1ccc(C)c(C)c1	KB-V1 MDR tox 16µM
CCCCCn1c(CN2CCCCC2C)nc2c1c(=O)n(C)c(=O)n2C (stereo not given)	MCF10A rereplic inconclusive, KB-V1 MDR tox 4.61µM
C=CCOc1c(Cl)cc(C(=S)N2CCCC2)cc1OCC	SW480 rereplic inconclusive, MCF10A rereplic 12µM, KB-3-1 tox 6.5µM, KB-V1 MDR tox 9.2µM
CCn1c(SCC(=O)c2[nH]c(C)c(C(C)=O)c2C)nnc1-c1cccs1	ELG1 DNA repair inconclusive, KB-3-1 tox inconclusive, KB-V1 MDR tox 2.6µM
CCOc1ccc(S(=O)(=O)Nc2cc(OC)c(OC)cc2C(=O)O)cc1	none
CCOC(=O)N1CCN(C(=O)C(C)N(c2ccccc2)S(C)(=O)=O)CC1 (stereo not given)	none
CCCCCCSc1ccc([C@H]2N[C@@](C)(C(=O)OC)[C@H]3C(=O)N(C)C(=O)[C@@H]23)cc1	SW480 rereplic inconclusive, ELG1 DNA repair inconclusive, MCF10A rereplic inconclusive, KB-3-1 tox inconclusive
CCCCCCCCCCCCCCCC[N+](C)(C)Cc1ccc(F)cc1	SW480 rereplic inconclusive, MCF10A rereplic 15µM, KB-3-1 tox inconclusive (no result: ELG1 DNA repair)
CCOC(=O)c1c(C)[nH]c(C(=O)OCc2ccccc2)c1C	ELG1 DNA repair inconclusive
Clc1ccc(CN2C3=NCCN3c3ccccc32)cc1Cl	SW480 rereplic inconclusive, ELG1 DNA repair inconclusive, KB-V1 MDR tox 21µM
O=C1CC(C(=O)O)C(c2ccccc2)c2ccccc21 (stereo not given)	none (no result: ELG1 DNA repair)
COc1ccc(CN(C)C(=O)c2cccc(S(=O)(=O)N3CCCc4ccccc43)c2)c(OC)c1OC	KB-3-1 tox inconclusive, KB-V1 MDR tox inconclusive (no result: ELG1 DNA repair)
CCOc1ccc(C(=O)CCC(=O)N2CCN(c3ccc(O)cc3)CC2)cc1	SW480 rereplic inconclusive
CCC(=O)N1CCc2cc(S(=O)(=O)NC(CC(C)C)C(=O)Nc3ccc(CC)cc3)ccc21 (stereo not given)	none (no result: SW480 rereplic, ELG1 DNA repair, MCF10A rereplic)
O=C(Nc1ncnc2nc[nH]c12)c1ccccc1	KB-3-1 tox inconclusive (no result: SW480 rereplic, ELG1 DNA repair, MCF10A rereplic)
CC(C)(C)OC(=O)NS(=O)(=O)NOCc1ccccc1	none (no result: SW480 rereplic, ELG1 DNA repair, MCF10A rereplic)
Cc1cc(Br)ccc1NC(=O)c1sc2ncnc(N3CCN(c4ccccn4)CC3)c2c1C	SW480 rereplic 15µM, ELG1 DNA repair inconclusive, MCF10A rereplic 7.3µM, KB-3-1 tox 6.5µM, KB-V1 MDR tox inconclusive
O=C(C1CCCCC1)N1C[C@@H](O)[C@H](n2cc(C3CC3)nn2)C[C@@H]1c1ccccc1	none (no result: SW480 rereplic, ELG1 DNA repair, MCF10A rereplic)
CC(NC(=O)c1ccc([N+](=O)[O-])cc1Cl)C1CC2CCC1C2 (stereo not given)	none
Nc1c(-c2ccccc2)cnn1-c1cccc([N+](=O)[O-])c1	ELG1 DNA repair inconclusive, KB-V1 MDR tox 23µM
O=C(Nc1cccc2cccnc12)c1ccc2c(c1)OCCO2	ELG1 DNA repair inconclusive, MCF10A rereplic inconclusive, KB-V1 MDR tox 13µM

Compound activity: PubChem, National Center for Advancing Translational Sciences (NCATS)
